Screens deposited in PubChem by several laboratories.
HDAC3 inh = blocks human histone deacetylase 3; recombinant HDAC3, fluorogenic peptide/trypsin coupled, fluorescence; hit rate 0.15% among 320,000; inhibition, % at 8.3 µM; in the data active means inhibition above about 26%, passing the limit was not always enough
Neddyl block = inhibitors of human cullin neddylation. P61081+Q13564. hit rate 0.58% among 360,000. AID 651699. inhibition, % at 25 µM. TR-FRET cullin neddylation, biochemical; in the data active means inhibition above about 36%
Target sequence (P61081 whole entry, looked up): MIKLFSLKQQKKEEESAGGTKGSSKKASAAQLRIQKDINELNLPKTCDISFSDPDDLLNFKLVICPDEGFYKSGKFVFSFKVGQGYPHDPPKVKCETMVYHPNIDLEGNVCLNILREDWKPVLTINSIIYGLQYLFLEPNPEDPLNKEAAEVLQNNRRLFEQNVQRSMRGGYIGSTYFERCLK
Target sequence (Q13564 whole entry, looked up): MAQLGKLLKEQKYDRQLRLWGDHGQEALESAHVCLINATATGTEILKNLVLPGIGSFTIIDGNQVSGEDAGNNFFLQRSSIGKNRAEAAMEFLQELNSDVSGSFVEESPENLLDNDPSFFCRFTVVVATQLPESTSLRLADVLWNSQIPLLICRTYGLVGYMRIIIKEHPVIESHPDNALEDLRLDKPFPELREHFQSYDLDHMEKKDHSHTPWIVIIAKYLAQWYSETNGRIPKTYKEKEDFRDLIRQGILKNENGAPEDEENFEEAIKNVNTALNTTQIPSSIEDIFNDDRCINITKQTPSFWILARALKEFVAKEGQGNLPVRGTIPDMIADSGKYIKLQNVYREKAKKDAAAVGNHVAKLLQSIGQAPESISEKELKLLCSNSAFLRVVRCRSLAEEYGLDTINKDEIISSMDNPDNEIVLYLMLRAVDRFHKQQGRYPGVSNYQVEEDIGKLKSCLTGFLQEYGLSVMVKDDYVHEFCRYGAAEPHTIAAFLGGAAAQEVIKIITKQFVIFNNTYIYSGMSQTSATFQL
H9c2 protect = myocardial damage modulation in H9c2 cells; hit rate 0.63% among 360,000; AID 588492; H9c2 cardiomyocytes, H2O2 injury protection, ATPLite, 2 h; protection from H2O2 cell death, % at 20 µM;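 active means compounds giving at least 50% protection of heart cells from peroxide-induced death in the single-dose screen, raw or plate-pattern-corrected value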;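 further: 0% = DMSO wells with peroxide and 100% = DMSO wells without peroxide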
GRK2 inh = human GRK2 inhibition via aptamer displacement. hit rate 0.59% among 330,000. AID 488847. inhibition of aptamer binding, % at 10 µM. bead flow cytometry, FAM-aptamer displacement from GRK2;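 active means inhibition of aptamer binding above 40%, roughly 3 SD of noise, on plates passing a quality check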;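 further: median bead fluorescence of bound FAM aptamer so fluorescent compounds give negative values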
* = called active by the depositor; · = not tested or not shown. The list is not random: actives were taken first. Their share in the collection is about 1.8%.

SMILES	HDAC3 inh	Neddyl block	H9c2 protect	GRK2 inh
CC1CN(S(=O)(=O)c2ccc(C(=O)Nc3ccccc3F)cc2)CC(C)O1 (stereo not drawn)	-10.0	-16.9	-5.8	2.0
COc1cccc(/C=N/n2nnnc2N)c1OCc1ccccc1Cl	-15.7	41.4*	-3.6	0.0
Cc1ccc(C(=O)Nc2cccc(C(F)(F)F)c2)cc1NC(=O)c1nccn1C	-2.7	-0.6	-5.2	2.0
O=C(COC(=O)Cc1ccc(Cl)cc1)NCc1ccc(F)cc1	·	3.6	4.1	0.0
CCN(CC)CCn1c(NC(=O)c2ccc(Cl)cc2)nc2ccccc21	-3.0	-216.9	62.5*	0.0
Cc1ccc(C(=O)n2cnnc2N)cc1	44.5*	7.1	-3.6	0.0
O=C(CN1CCN(c2ccccc2O)CC1)Nc1cc(S(=O)(=O)N2CCCC2)ccc1Cl	0.9	7.3	-7.3	3.0
CCOC(=O)CC(=O)CSc1ncnc2c1nnn2-c1ccc(F)cc1	61.5*	-2.5	9.4	0.0
CNC(=O)c1ccc(-c2sc3nc(N4CCOCC4)c4c(c3c2N)CCCC4)o1	2.0	·	80.0*	4.0
COC(=O)c1c(C(=O)OC)c2ccccn2c1C(=O)c1ccc([N+](=O)[O-])cc1	6.4	-44.9	-2.2	0.0
Cc1ccnc2nc(C(=O)OCCOc3ccc(F)cc3)nn12	0.7	-0.6	7.6	2.0
Cc1nc(SCC(=O)NCc2ccc(F)cc2)c2c(=O)n(C)c(=O)n(C)c2n1	-3.7	-1.1	52.9*	1.0
Cn1cnc(S(=O)(=O)Nc2cc(-c3ccc(Cl)cc3)nn2C)c1	·	3.6	2.3	4.0
O=c1[nH]c(-c2cccnc2)nc2ccccc12	-2.8	0.9	47.0*	1.0
CCN(C[C@H]1N[C@@](C)(C(=O)OC)[C@H]2C(=O)N(Cc3ccccc3)C(=O)[C@@H]12)C(=O)COC	·	2.4	2.6	0.0
CC(C)OCCCNC(=O)CCC(=O)NNc1nc2ccccc2c2nc(-c3ccccc3)nn12	5.8	3.0	84.4*	3.0
CCOc1ccc(C(C)=O)cc1COC(=O)CNC(=O)C12CC3CC(CC(C3)C1)C2	2.8	0.6	3.0	0.0
CCN(CC)CCOC(=O)c1ccc(N/C=C(/C#N)c2nc(-c3ccc(OC)c(OC)c3)cs2)cc1	3.6	63.8*	17.4	0.0
COCCn1ccc2c(OCC(=O)Nc3ccccc3OC)cccc2c1=O	·	7.6	53.8*	0.0
O=C(CCNC(=O)c1ccccc1Cl)Nc1cccc(S(=O)(=O)N2CCOCC2)c1	-3.3	18.4	2.5	2.0
Cc1ccc(CNC(=O)CCC2CCCN(Cc3cccc4cccnc34)C2)o1 (stereo not drawn)	-2.0	7.0	6.3	0.0
Cc1nn(-c2ccc([N+](=O)[O-])cc2)c2c1C(c1cccc(Br)c1)N1C(=N2)C(=O)Nc2ccccc21 (stereo not drawn)	-1.9	13.6	55.7*	1.0
O=c1[nH]cnc2c1c(-c1ccccc1)cn2-c1ccccc1	0.4	6.1	-2.6	2.0
Cc1ccc2sc(NNC(=O)c3cc(=O)c4ccccc4o3)nc2c1C	0.3	-10.9	56.1*	2.0
O=C(N/N=C/c1cc(Br)c(O)c(Br)c1)c1cc2c(ccc3ccccc32)o1	-1.1	51.3*	-4.0	0.0
SMILES	HDAC3 inh	Neddyl block	H9c2 protect	GRK2 inh
CCOC(=O)c1cnc(Nc2nc3ccccc3o2)nc1CN1CCN(C)CC1	·	14.3	59.9*	·
COc1cccc(-c2nnc(NC(=O)c3ccc(S(=O)(=O)N4CC(C)OC(C)C4)cc3)o2)c1 (stereo not drawn)	-3.0	1.2	55.5*	1.0
Cc1cccn2c(=O)c3cc(C#N)c(=NC(=O)c4cccs4)n(CCCOC(C)C)c3nc12	-58.6	·	57.3*	10.0
O=[N+]([O-])c1cc(/C=N/Nc2nc(N3CCCCC3)nc(N3CCCCC3)n2)ccc1O	9.0	-24.6	4.2	1.0
O=c1[nH]n(CC2COC3(CCCCC3)O2)c(=O)c2ccccc12 (stereo not drawn)	-2.0	0.6	51.8*	0.0
O=S(=O)(Nc1cc(C(F)(F)F)ccc1N1CCOCC1)c1ccccc1	-1.9	-4.1	-3.6	1.0
O=C(CN1C(=O)NC2(CCCC2)C1=O)NNC(=O)c1ccc(Cl)cc1	1.5	-15.0	-0.3	0.0
Cc1ccccc1OCC(O)Cn1c(Br)nc2c1c(=O)[nH]c(=O)n2C (stereo not drawn)	0.4	-0.2	40.8	1.0
Cc1cccc(C(=O)NCC(=O)N2CCC2)c1	0.9	-5.1	0.7	0.0
O=C(CSc1ccc2nnc(-c3ccccn3)n2n1)Nc1ccccc1	2.8	2.3	6.5	4.0
O=C(Nc1ccc(F)cc1)C1CCN(S(=O)(=O)c2ccc3[nH]c(=O)oc3c2)CC1	2.8	-8.0	-0.6	0.0
COc1cc(NC(=O)c2ccc(OCc3c(C)noc3C)c(OC)c2)cc(OC)c1	-3.9	10.1	25.6	1.0
C=CCC[C@H](Cc1ccc(F)cc1)C(=O)OC[C@@H](NC(=O)[C@@H](CC=C)CC(=O)N[C@@H](CO)Cc1ccccc1)C(C)(C)C	31.6*	-7.1	1.9	49.0*
Cc1cccc(N=Cc2cc(Br)cc(Cl)c2O)c1	-8.0	5.0	53.7*	26.0
O=C(N/N=C/c1cn(-c2ccccc2)nc1-c1cccnc1)c1ccccc1	2.1	-6.4	60.6*	0.0
Cc1[nH]n(-c2ccccc2)c(=O)c1C=Nc1ccc2[nH]c(=O)[nH]c2c1	0.7	-11.7	55.0*	1.0
CCC(=O)N=c1sc2cc([N+](=O)[O-])ccc2n1CCOC	-6.5	-179.0	6.5	2.0
CC(C)CCNC(=O)c1cn(CC(C)C)c(=O)c2c1c1ccccc1n2C	-2.0	12.9	11.5	0.0
CCOc1cc(NC(=O)C2CC2)c(OCC)cc1NC(=O)c1ccccc1OCC	-7.3	49.9*	16.7	2.0
O=C(CSc1nnc(Cc2cccs2)n1CCc1ccccc1)N1CCCc2ccccc21	-0.6	-1.8	66.7*	3.0
O=C(N/N=C\c1cn(-c2ccccc2)nc1-c1ccccc1)c1ccc2c(c1)OCO2	-1.2	11.1	52.5*	3.0
CCC1CCCCN1S(=O)(=O)c1ccc(C(=O)Nc2nnc(-c3cccs3)o2)cc1 (stereo not drawn)	-5.8	6.9	75.1*	0.0
COCc1cc(C)nc(OCC(=O)N/N=C/c2ccccc2O)c1C#N	6.0	5.3	27.7	4.0
Cc1cc(Cl)ccc1OCCCC(=O)NNC(=O)c1ccccc1O	-7.1	24.5	55.4*	4.0
c1ccc(N2OCC3Cn4c(nc5ccccc54)C32)cc1 (stereo not drawn)	0.8	10.4	-0.3	3.0
SMILES	HDAC3 inh	Neddyl block	H9c2 protect	GRK2 inh
N/C(=N\NC(=O)c1sccc1OCc1ccc(Cl)cc1Cl)c1ccccn1	0.6	-1.8	54.8*	0.0
CCC(=O)Nc1nc2ccccc2n1Cc1ccc(Cl)cc1	9.9	2.6	25.6	0.0
COc1cc2c(cc1NC(=O)c1ccc(C)c([N+](=O)[O-])c1)oc1ccccc12	-2.8	1.7	-10.9	0.0
O=C(COc1ccccc1)NC1CCN(Cc2ccccc2)CC1	1.5	4.9	-1.3	0.0
Cc1c(C(=O)NCC2COc3ccccc3O2)oc2ccc(S(=O)(=O)N3CCOCC3)cc12 (stereo not drawn)	7.3	-6.0	60.0*	0.0
COc1cccc(/C=C/C(=O)N(C)CC(=O)Nc2ccc(Cl)c(C(F)(F)F)c2)c1	-0.3	13.7	-8.4	2.0
Cc1cc2c(cc1C)NC(CC(=O)NCc1ccccc1)C(=O)N2 (stereo not drawn)	-1.1	23.9	0.7	0.0
